Data taken from PubChem BioAssay (NCI).
Compounds without any hit were thinned out: in the full panel of roughly 83,000, 20% have a hit.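 Growth was measured after 48 h exposure to one concentration of compound in 96-well plates. Values under 10 count as active.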 Values without a mark were called inactive. Activity calls are given as the source filed them.

Legend:
Test in all cases: NCI-60 one-dose screen, 48 h (100 = growth as untreated, 0 = no growth, -100 = all killed)
Conditions in all cases: 10 µM unless noted
[1] = tested on: NCI-H23 lung
[2] = tested on: NCI-H226 lung
[3] = tested on: NCI-H322M lung
[4] = tested on: HOP-62 NSCLC
[5] = tested on: NCI-H460 lung
[6] = tested on: HOP-92 NSCLC
[7] = tested on: NCI-H522 lung
[8] = tested on: A549/ATCC NSCLC
[9] = tested on: 786-0 renal
[10] = tested on: COLO 205 colon
[11] = tested on: DU-145 prostate
[12] = tested on: K-562 leukemia
[13] = tested on: MALME-3M melanoma
[14] = tested on: MDA-MB-231 breast
[15] = tested on: RXF 393 renal
[16] = tested on: SF-268 CNS
[17] = tested on: SF-295 CNS
[18] = tested on: SF-539 CNS
[19] = tested on: UACC-257 melanoma
[20] = tested on: M14 melanoma

| Structure (SMILES) | growth [1] | growth [2] | growth [3] | growth [4] | growth [5] | growth [6] | growth [7] | growth [8] | growth [9] | growth [10] | growth [11] | growth [12] | growth [13] | growth [14] | growth [15] | growth [16] | growth [17] | growth [18] | growth [19] | growth [20] |
| --- | --- | --- | --- | --- | --- | --- | --- | --- | --- | --- | --- | --- | --- | --- | --- | --- | --- | --- | --- | --- |
| O=C(CN1CCN(C(=O)c2ccco2)CC1)Nc1ccc(Cl)cc1C(=O)c1ccccc1Cl | 85.3% | 95.1% | 98.2% | 105% | 104% | 73.9% | 67.7% | 77.2% | 95.8% | 95.9% | 111% | 80.6% | 104% | 49.2% | -11.8% (active) | 90.7% | 109% | 99.8% | 86.2% | 90.4% |
| COc1cccc2c1c(C(=O)c1ccco1)cn2Cc1ccc(F)cc1 | 111% | 96.3% | 115% | 125% | 113% | 63.4% | 76.2% | 112% | 110% | 123% | 100% | 253% | 131% | 89.9% | 131% | 114% | 122% | 113% | 104% | 131% |
| COC(=O)[C@@]1(C)CC[C@]2(C)CC[C@]3(C)C4=CC(=O)c5c(cc(O)c(O)c5C)[C@]4(C)CC[C@@]3(C)[C@@H]2C1 | 46.9% | 51.1% | 70.6% | 71.7% | 31.8% | 49.2% | 38.5% | 38.6% | 78.6% | 71.5% | 67.1% | 49% | 106% | 61.4% | 85% | 61.7% | 49.8% | 78% | 41.9% | 66.4% |
| CC1CN1CCCCN1CC1C (stereo not given) | 109% | 106% | 101% | 109% | 104% | 88.2% | 66.4% | 101% | 103% | 115% | 105% | 83.6% | 103% | 125% | 115% | 98.6% | 101% | 103% | 83.9% | 107% |
| NC(CCl)CCl | 104% | 94.6% | 102% | -100% (active) | 110% | 109% | 100% | 102% | 107% | -100% (active) | 105% | 116% | 92.6% | 102% | 107% | 103% | 93.9% | 95.1% | 102% | 94.6% |
| CCOc1ccccc1C(=O)OCC(Cl)(Cl)Cl | 102% | 101% | 102% | 99.9% | 107% | 113% | 105% | 106% | 99.6% | 102% | 99.8% | 98.8% | 109% | 114% | 109% | 101% | 105% | 101% | 112% | 103% |
| CC(C)=CCC[C@H](C(=O)O)[C@@H]1CC[C@]2(C)C3=C(CC[C@@]12C)[C@@]1(C)CC[C@H](O)C(C)(C)[C@@H]1CC3 | 106% | 109% | 84.2% | 97.3% | 109% | 101% | 60.8% | 81.8% | 92% | 120% | 110% | 70.4% | 106% | 103% | 104% | 101% | 94.6% | 93.2% | 88.9% | 85.9% |
| CO[C@H](C(=O)O)[C@@H]1Cc2cc3cc(OC4CC(OC5CC(O)C(O)C(C)O5)C(O)C(C)O4)c(C)c(O)c3c(O)c2C(=O)[C@H]1OC1CC(OC2CC(OC3CC(C)(O)C(O)C(C)O3)C(O)C(C)O2)C(O)C(C)O1 (stereo not given in full) | -0.124% (active) | 0.862% (active) | 21.6% | 20.7% | 11.2% | 24.7% | -3.78% (active) | 13.7% | 10.3% | -12.5% (active) | 21.5% | 11.8% | -10.4% (active) | 19.9% | -57.1% (active) | 29.3% | 11.2% | -23.1% (active) | 7.77% (active) | -8.35% (active) |
| CC[C@@H]1[C@@H](C)O[C@@](O)([C@@H](C)[C@H](O)[C@H](C)[C@H]2OC(=O)/C=C/C=C/[C@H](C)[C@@H]([C@@H](C)[C@@H](O)[C@H](C)[C@@]3(O)C[C@@H](O[C@H]4C[C@@H](O)[C@H](O)C(C)O4)[C@H](CC)[C@@H](C)O3)OC(=O)/C=C/C=C/[C@@H]2C)C[C@H]1O[C@@H]1C[C@@H](O)[C@H](O)C(C)O1 (stereo not given in full) | -73.9% (active) | -57.5% (active) | -96.6% (active) | -80.6% (active) | -72.6% (active) | -89.9% (active) | -81.8% (active) | -89.7% (active) | -86.1% (active) | -78.4% (active) | -97.5% (active) | -71.6% (active) | -97% (active) | -68.3% (active) | -96.7% (active) | -86.3% (active) | -86.5% (active) | -96.8% (active) | -89.5% (active) | -83.9% (active) |
| Clc1cccc(Cl)c1Cl | 102% | 101% | 99.5% | 99% | 107% | 113% | 65.1% | 85.9% | 96.1% | 122% | 101% | 84.9% | 103% | 117% | 122% | 97.5% | 95.1% | 100% | 86.6% | 94.7% |
| CC(C)(C)C(=O)OCOP(=O)(NCc1ccccc1)C1CCCN(O)C1=O (stereo not given) | 49.1% | 32.4% | 27.8% | 23.4% | 7.07% (active) | 34% | 8.18% (active) | 29.9% | 23.9% | 45.7% | 55% | 32.3% | 19.9% | 22.6% | 8.85% (active) | 10.5% | 60.3% | 45.2% | 57.3% | 38.4% |
| O=C1NC(=O)C(=Cc2cn(C(=O)c3ccccc3)c3ccccc23)C(=O)N1 | 98% | 92.3% | 95.5% | 93.4% | 97.6% | 71.8% | 85.8% | 101% | 101% | 113% | 113% | 141% | 90.5% | 88.9% | 45% | 102% | 116% | 87.6% | 87% | 95.3% |
| COc1ccc(/C=C\c2cc(OC)c(OC)c(OC)c2)cc1OCC(=O)Nc1nc2ccc(OC(F)(F)F)cc2s1 | 35.6% | 74.2% | 73.6% | 53.7% | 12.4% | 55.9% | 15.8% | 66.5% | 92.6% | 106% | 6.56% (active) | 22.9% | 26.4% | 36.7% | 26.4% | 45.8% | 40.8% | 14% | 58.7% | 11.5% |
| CC[C@H](C)[C@H](NC(=O)[C@H]1CCCCN1C)C(=O)N(C)[C@H](C[C@@H](OC(C)=O)c1cccc(C(=O)N[C@@H](Cc2ccccc2)C[C@H](C)C(=O)O)n1)C(C)C | 24.3% | 19.7% | 45.2% | 1.64% (active) | 7.49% (active) | 37% | -12.8% (active) | 11.4% | 23.1% | -66.1% (active) | -16.1% (active) | 7.77% (active) | 64.1% | -0.17% (active) | 31.2% | 18% | 2.98% (active) | -10.7% (active) | 47.9% | 10% |
